{"source": "PubChem BioAssay AID1035475", "about": "(Broad Institute, 2014)", "note": "Potency and affinity values are given separately. Records with an inconclusive call do not appear. A call without a number means that no potency is given here. Activity calls are given as the source filed them.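 The calls were made as follows: active = fluorescent signal drops by 40% or more, counted as a hit; inconclusive = no clear call, values can overlap the other calls; inactive = the rest, including any activity in the opposite direction.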", "data": [{"assay": "blockers of FN fibrillogenesis by fibroblasts – AH1F cells, Alexa488-FN fluorescence, cherry-picks, dose response (AID 1035475);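 also: AH1F fibroblasts incorporating labeled fibronectin into their extracellular matrix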", "conditions": "Alexa488-fibronectin deposition fluorescence, overnight; series mostly up to 35 µM", "values": [{"compound": "O=C(OCC(O)C(O)COC(=O)c1ccccc1)c1ccccc1", "note": "(stereo not given)", "outcome": "inactive"}, {"compound": "O=C(c1cccnc1)N1C[C@H]2[C@@H](c3ccccc31)[C@H](CO)N2CC1CCCC1", "outcome": "inactive"}, {"compound": "O=C(Nc1ccccc1F)N1C[C@@H]2[C@H](c3ccccc31)[C@@H](CO)N2C(=O)C1CC1", "outcome": "inactive"}, {"compound": "Cc1ccc(CS(=O)Cc2ccc(C(=O)NC3CCCC(C)C3C)o2)cc1", "note": "(stereo not given)", "outcome": "inactive"}, {"compound": "CSc1ccccc1C(=O)C1CCCN(C(=O)CCc2cccnc2)C1", "note": "(stereo not given)", "outcome": "inactive"}, {"compound": "CC1(C)Cc2c(C#N)c(SCC(=O)c3ccccc3)nc(N3CCOCC3)c2CS1", "outcome": "inactive"}, {"compound": "C[C@@H]1CN([C@H](C)CO)C(=O)c2cc(-c3ccccc3)cnc2O[C@@H]1CN(C)Cc1ccccc1", "outcome": "inactive"}, {"compound": "C[C@H](CO)N1C[C@H](C)[C@H](CN(C)C)Oc2cc(C#C[C@@H](C)O)ccc2S1(=O)=O", "outcome": "inactive"}, {"compound": "O=C(NCCS(=O)(=O)N1CCN(c2ccc(F)cc2)CC1)c1ccc(Br)o1", "outcome": "inactive"}, {"compound": "Nc1nc(-c2cc3c(cc2Cl)OCCO3)cs1", "outcome": "inactive"}, {"compound": "N#C[C@H]1[C@@H](c2ccccc2C2=CCCCC2)[C@H](CO)N1S(=O)(=O)c1ccccc1", "outcome": "inactive"}, {"compound": "COCC(=O)Nc1ccc2c(c1)C(=O)N(C)[C@@H]1CC[C@H](CC(=O)NCc3ccccc3Cl)O[C@H]1CO2", "outcome": "inactive"}, {"compound": "Cc1ccc(NC(=O)COC(=O)c2cc(Cl)ccc2[N+](=O)[O-])c(C)c1", "outcome": "inactive"}, {"compound": "O=C(Nc1ccccc1F)N1C[C@H]2[C@@H](c3ccccc31)[C@@H](CO)N2C(=O)C1CC1", "outcome": "inactive"}, {"compound": "Cc1oc2ccc(O)cc2c1C(=O)c1ccc(Br)cc1", "outcome": "inactive"}, {"compound": "C[C@H](CO)N1C[C@H](C)[C@@H](CN(C)C(=O)Nc2cccc3ccccc23)Oc2c(NC(=O)Nc3ccc(C(F)(F)F)cc3)cccc2C1=O", "outcome": "inactive"}, {"compound": "C[C@H](CO)N1C[C@H](C)[C@@H](CN(C)Cc2ccc(-c3ccccc3)cc2)Oc2ccc(NC(=O)CCCN(C)C)cc2C1=O", "outcome": "inactive"}, {"compound": "O=S(=O)(c1ccccc1F)N1CC[C@H]2[C@H](CO)Nc3ccc(-c4cccc(F)c4)cc3[C@H]21", "outcome": "inactive"}, {"compound": "c1ccc2[nH]c(SCc3cn4cccnc4n3)nc2c1", "outcome": "inactive"}, {"compound": "C[C@H]1CN([C@@H](C)CO)C(=O)c2cc(-c3ccccc3)cnc2O[C@@H]1CN(C)C(=O)c1cccc(F)c1", "outcome": "inactive"}, {"compound": "O=C(c1cccnc1)N1C[C@@H]2[C@H](c3ccccc31)[C@H](CO)N2CC1CCCC1", "outcome": "inactive"}, {"compound": "Cc1ccc(N(CC(=O)NCc2ccco2)S(=O)(=O)c2ccccc2)cc1", "outcome": "inactive"}, {"compound": "COc1cccc(CNC(=O)CCc2nnc3ccc(NCCCN4CCCC4=O)nn23)c1", "outcome": "inactive"}, {"compound": "COc1cccc(-c2ccc3c(c2)[C@H]2[C@H](CCN2S(=O)(=O)c2cccc(OC)c2)[C@H](CO)N3)c1", "outcome": "inactive"}, {"compound": "N#C[C@@H]1[C@@H](c2ccccc2C2=CCCCC2)[C@H](CO)N1S(=O)(=O)c1ccccc1", "outcome": "inactive"}, {"compound": "Cn1cnc(S(=O)(=O)N2CCN(c3ccccc3)CC2)c1", "outcome": "inactive"}, {"compound": "NC(=O)C1=C[C@H](c2coc3ccccc3c2=O)C[C@H](OCCCCO)O1", "outcome": "inactive"}, {"compound": "COc1ccc([N+](=O)[O-])cc1NS(=O)(=O)c1ccc(C(=O)N2CCCC2)cc1", "outcome": "inactive"}, {"compound": "CN(C)C(=O)c1ccc(-c2ccc3c(c2)[C@H]2[C@H](CCN2C(=O)c2ccc(F)cc2)[C@@H](CO)N3C)cc1", "outcome": "inactive"}, {"compound": "CO[C@H]1CN(C)C(=O)c2cc(NC(=O)Nc3cc(Cl)cc(Cl)c3)ccc2OC[C@H](C)NC[C@@H]1C", "outcome": "inactive"}, {"compound": "C=CCC[C@H](Cc1ccc(F)cc1)C(=O)OC[C@H](Cc1c[nH]c2ccccc12)NC(=O)[C@@H](CC=C)CC(=O)N[C@@H](CO)Cc1ccccc1", "outcome": "inactive"}, {"compound": "C[C@@H]1CN([C@@H](C)CO)C(=O)c2cc(-c3ccncc3)cnc2O[C@@H]1CN(C)C(=O)Cc1cccnc1", "outcome": "inactive"}, {"compound": "C[C@@H]1CN([C@H](C)CO)C(=O)c2cc(NC(=O)CCCN(C)C)ccc2O[C@H]1CN(C)Cc1ccc(-c2ccccc2)cc1", "outcome": "inactive"}, {"compound": "C[C@H](CO)N1C[C@H](C)[C@H](CN(C)Cc2ccc(-c3ccccc3)cc2)Oc2ccc(NC(=O)C3CCCCC3)cc2C1=O", "outcome": "inactive"}, {"compound": "OC(CNC1CCCc2ccccc21)COc1c(Cl)cccc1Cl", "note": "(stereo not given)", "outcome": "inactive"}]}]}
